Measured values reported in the supplement of paper PMC4466140.

Each binder was assayed against CaNbp2 (assay: SPOT peptide array binding signal intensity (averaged, normalized) (arbitrary units (background-subtracted, floor 0; scale differs between SH3 domains)); higher = stronger binding of the SH3 domain to the peptide).
Outline: (§1)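 E. coli BL21(DE3) was used to express GST-fused SH3 domains from four yeast species, which were then purified on glutathione Sepharose. These were incubated at 10 μg/ml in TBS-based blocking buffer overnight at 4°C on cellulose membranes carrying synthetic 15-mer peptides, in which cysteines were replaced by serines. Binding signal is the replicate average of normalized, background-subtracted spot intensity, in arbitrary units that differ between domains.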

Binder	SPOT peptide array binding signal intensity
LYEAMPPTLPHRDWK	141

These binders were tested against CaRvs167 in the same assay as above.
Outline: as §1

Binder	SPOT peptide array binding signal intensity
LYEAMPPTLPHRDWK	195

These binders were tested against CaRvs167-3 in the same assay as above.
Outline: as §1

Binder	SPOT peptide array binding signal intensity
LYEAMPPTLPHRDWK	6

The binders below were run against CaSho1 in the same assay as above.
Outline: as §1

Binder	SPOT peptide array binding signal intensity
LYEAMPPTLPHRDWK	130

The binders below were run against CaSla1-D1-D2 in the same assay as above.
Outline: as §1

Binder	SPOT peptide array binding signal intensity
LYEAMPPTLPHRDWK	25.5

What follows are binders tested against CaSla1-D3 in the same assay as above.
Outline: as §1

Binder	SPOT peptide array binding signal intensity
LYEAMPPTLPHRDWK	60.5

The binders below were run against ScAbp1 in the same assay as above.
Outline: as §1

Binder	SPOT peptide array binding signal intensity
LYEAMPPTLPHRDWK	≤ 0

What follows are binders tested against ScBbc1 in the same assay as above.
Outline: as §1

Binder	SPOT peptide array binding signal intensity
LYEAMPPTLPHRDWK	≤ 0

Each binder was assayed against ScBem1-D1 in the same assay as above.
Outline: as §1

Binder	SPOT peptide array binding signal intensity
LYEAMPPTLPHRDWK	≤ 0

The binders below were run against ScBzz1-D1 in the same assay as above.
Outline: as §1

Binder	SPOT peptide array binding signal intensity
LYEAMPPTLPHRDWK	≤ 0

Each binder was assayed against ScBzz1-D2 in the same assay as above.
Outline: as §1

Binder	SPOT peptide array binding signal intensity
LYEAMPPTLPHRDWK	21

The binders below were run against ScCyk3 in the same assay as above.
Outline: as §1

Binder	SPOT peptide array binding signal intensity
LYEAMPPTLPHRDWK	3

The binders below were run against ScFus1 in the same assay as above.
Outline: as §1

Binder	SPOT peptide array binding signal intensity
LYEAMPPTLPHRDWK	95.5

These binders were tested against ScHof1 in the same assay as above.
Outline: as §1

Binder	SPOT peptide array binding signal intensity
LYEAMPPTLPHRDWK	4.5

The binders below were run against ScHse1 in the same assay as above.
Outline: as §1

Binder	SPOT peptide array binding signal intensity
LYEAMPPTLPHRDWK	15

Each binder was assayed against ScLsb1 in the same assay as above.
Outline: as §1

Binder	SPOT peptide array binding signal intensity
LYEAMPPTLPHRDWK	13

What follows are binders tested against ScLsb2 in the same assay as above.
Outline: as §1

Binder	SPOT peptide array binding signal intensity
LYEAMPPTLPHRDWK	2

Each binder was assayed against ScLsb3 in the same assay as above.
Outline: as §1

Binder	SPOT peptide array binding signal intensity
LYEAMPPTLPHRDWK	736

Each binder was assayed against ScLsb4 in the same assay as above.
Outline: as §1

Binder	SPOT peptide array binding signal intensity
LYEAMPPTLPHRDWK	636

The binders below were run against ScMyo3 in the same assay as above.
Outline: as §1

Binder	SPOT peptide array binding signal intensity
LYEAMPPTLPHRDWK	19.5

Each binder was assayed against ScMyo5 in the same assay as above.
Outline: as §1

Binder	SPOT peptide array binding signal intensity
LYEAMPPTLPHRDWK	0.5

These binders were tested against ScNbp2 in the same assay as above.
Outline: as §1

Binder	SPOT peptide array binding signal intensity
LYEAMPPTLPHRDWK	252

What follows are binders tested against ScPex13 in the same assay as above.
Outline: as §1

Binder	SPOT peptide array binding signal intensity
LYEAMPPTLPHRDWK	807

These binders were tested against ScRvs167 in the same assay as above.
Outline: as §1

Binder	SPOT peptide array binding signal intensity
LYEAMPPTLPHRDWK	374

Each binder was assayed against ScSho1 in the same assay as above.
Outline: as §1

Binder	SPOT peptide array binding signal intensity
LYEAMPPTLPHRDWK	257

Each binder was assayed against ScSla1-D1-D2 in the same assay as above.
Outline: as §1

Binder	SPOT peptide array binding signal intensity
LYEAMPPTLPHRDWK	46

What follows are binders tested against ScSla1-D3 in the same assay as above.
Outline: as §1

Binder	SPOT peptide array binding signal intensity
LYEAMPPTLPHRDWK	85.5

The binders below were run against SpAbp1-D1 in the same assay as above.
Outline: as §1

Binder	SPOT peptide array binding signal intensity
LYEAMPPTLPHRDWK	≤ 0

The binders below were run against SpBbc1 in the same assay as above.
Outline: as §1

Binder	SPOT peptide array binding signal intensity
LYEAMPPTLPHRDWK	2

What follows are binders tested against SpBzz1-D1 in the same assay as above.
Outline: as §1

Binder	SPOT peptide array binding signal intensity
LYEAMPPTLPHRDWK	67

The binders below were run against SpBzz1-D2 in the same assay as above.
Outline: as §1

Binder	SPOT peptide array binding signal intensity
LYEAMPPTLPHRDWK	0.5

What follows are binders tested against SpCyk3 in the same assay as above.
Outline: as §1

Binder	SPOT peptide array binding signal intensity
LYEAMPPTLPHRDWK	3

Each binder was assayed against SpHof1 in the same assay as above.
Outline: as §1

Binder	SPOT peptide array binding signal intensity
LYEAMPPTLPHRDWK	2

Each binder was assayed against SpHof1-2 in the same assay as above.
Outline: as §1

Binder	SPOT peptide array binding signal intensity
LYEAMPPTLPHRDWK	2

These binders were tested against SpHof1-3 in the same assay as above.
Outline: as §1

Binder	SPOT peptide array binding signal intensity
LYEAMPPTLPHRDWK	0.5

The binders below were run against SpHse1 in the same assay as above.
Outline: as §1

Binder	SPOT peptide array binding signal intensity
LYEAMPPTLPHRDWK	78.5

Each binder was assayed against SpLsb1 in the same assay as above.
Outline: as §1

Binder	SPOT peptide array binding signal intensity
LYEAMPPTLPHRDWK	2.25

These binders were tested against SpLsb4 in the same assay as above.
Outline: as §1

Binder	SPOT peptide array binding signal intensity
LYEAMPPTLPHRDWK	1290

These binders were tested against SpMyo1 in the same assay as above.
Outline: as §1

Binder	SPOT peptide array binding signal intensity
LYEAMPPTLPHRDWK	32.5

Each binder was assayed against SpNbp2 in the same assay as above.
Outline: as §1

Binder	SPOT peptide array binding signal intensity
LYEAMPPTLPHRDWK	22.5

The binders below were run against SpPex13 in the same assay as above.
Outline: as §1

Binder	SPOT peptide array binding signal intensity
LYEAMPPTLPHRDWK	38.5

The binders below were run against SpRvs167 in the same assay as above.
Outline: as §1

Binder	SPOT peptide array binding signal intensity
LYEAMPPTLPHRDWK	282

The binders below were run against SpSla1-D1-D2 in the same assay as above.
Outline: as §1

Binder	SPOT peptide array binding signal intensity
LYEAMPPTLPHRDWK	1

What follows are binders tested against SpSla1-D3 in the same assay as above.
Outline: as §1

Binder	SPOT peptide array binding signal intensity
LYEAMPPTLPHRDWK	21
